The results in this text go back to the supplement of paper PMC6555819.

What all share (assay): PBM binding z-score (relative to random genomic background probes); higher = stronger binding; sequences stand for … in GC…GCGATTGACAGCGTAGAATGAAGG
For assay [1], the system named is PPARg:RXRa DBDmut IVT, anti-RXR (DBD mutation: RXRa K156A/R161A, NR concentration 270 nM, RXRa partner concentration 90 nM). Put shortly: (§1)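 Ligand-free nuclear receptor dimers were applied to custom Agilent 4×180K protein-binding microarrays whose double-stranded probes carried direct-repeat seeds, single-nucleotide variants, half-site ablations and random human genomic background sequences in 34-nt variable regions. Incubation lasted 1 h. Binding z-scores were computed against the random background probes from regression-normalized fluorescence.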

In assay [2] the test system is PPARg:RXRa IVT, anti-PPARg (NR concentration 270 nM, RXRa partner concentration 90 nM). Put shortly: as §1
The test system of assay [3] is PPARg DBDmut:RXRa IVT, anti-PPARg (DBD mutation: PPARg1 K132A/R137A, NR concentration 270 nM, RXRa partner concentration 90 nM). The gist of the method:
as §1

In assay [4] the test system is PPARg DBDmut IVT, anti-PPARg (DBD mutation: PPARg1 K132A/R137A, NR concentration 270 nM). The gist of the method:
as §1

Assay [5] deals with PPARg homodimer (NR concentration 180 nM). The gist of the method: as §1
In assay [6] the test system is PXR:RXRa (NR concentration 270 nM, RXRa partner concentration 90 nM). The gist of the method:
as §1

For assay [7], the system named is PXR homodimer (NR concentration 270 nM). Put shortly:
as §1

Assay [8] has as its system RARa:RXR (NR concentration 270 nM, RXRa partner concentration 90 nM). Put shortly: as §1
For assay [9], the system named is RARa homodimer (NR concentration 270 nM). The gist of the method:
as §1

Assay [10] has as its system RARb:RXRa (NR concentration 270 nM, RXRa partner concentration 90 nM). Put shortly: as §1
Assay [11] relates to RARb homodimer (NR concentration 270 nM). The gist of the method: as §1
Assay [12] concerns RARg:RXRa (NR concentration 270 nM, RXRa partner concentration 90 nM). The gist of the method: as §1
Assay [13] relates to RARg homodimer (NR concentration 270 nM). The gist of the method:
as §1

Assay [14] relates to RXRa DBDmut IVT, anti-RXR (DBD mutation: RXRa K156A/R161A, NR concentration 90 nM). The gist of the method: as §1
The test system of assay [15] is RXRa homodimer (NR concentration 180 nM). The gist of the method: as §1
Assay [16] concerns THRa:RXRa (NR concentration 90 nM, RXRa partner concentration 90 nM). Put shortly:
as §1

For assay [17], the system named is THRa homodimer (NR concentration 90 nM). Put shortly: as §1
The subject of assay [18] is VDR homodimer (NR concentration 270 nM). The gist of the method: as §1

With TCTAGTTGGTCACGGAGCTCACACACGACGGGTA, the PBM binding z-score was determined as 2.15 in assay [1]; 2.2 in assay [2]; 0.346 in assay [3]; 0.786 in [4]; 0.57 in [5]; 0.334 in assay [6]. In addition, the PBM binding z-score in assay [7] was -0.237; in assay [8] it was 0.366; in [9], 0.0423; in assay [10], 1.5; in [11] it was 0.591; in assay [12], 1.04. For the same sequence, the PBM binding z-score is 1.24 in assay [13]; 0.372 in assay [14]; 0.925 in assay [15]; -0.123 in assay [16]; -0.466 in [17]; -0.521 in assay [18].
For the sequence AGAACGAGGGCAATGAGTTTATAGCACGGGTGGC, the PBM binding z-score in assay [1] is 3.6; in [2] it was 2.75; in assay [3] it was 0.304; in [4] it was -0.00705; in assay [5], -0.116; in [6], 4.31. For the same sequence, the PBM binding z-score in assay [7] is 12.1; in assay [8], 0.403; in assay [9], -0.186; in [10], 2.44; in assay [11], 1.18; in assay [12], 1.27. For the same sequence, the PBM binding z-score is 1.88 in [13]; 2.91 in assay [14]; 0.965 in assay [15]; 0.983 in assay [16]; -0.489 in assay [17]; 5.83 in [18].
CCTAGTTGGTCAGGAGGTCACGCACCGGATATGA: the PBM binding z-score is 1.74 in [1]; 4.03 in assay [2]; 0.246 in [3]; -0.0131 in [4]; 3.74 in [5]; 4.85 in [6]. Also, the PBM binding z-score stood at 1.04 in [7]; 5.52 in [8]; 2.11 in assay [9]; 4.06 in [10]; 4.9 in assay [11]; 5.68 in [12]. In addition, the PBM binding z-score in assay [13] worked out at 4.98; in assay [14] it was 0.815; in assay [15], 5.93; in assay [16], 3.94; in assay [17] it was 2.78; in assay [18], 2.71.
In the case of CCTACTGGGCCATTTAGAGGTCATTGATCATATG, the PBM binding z-score came out at 3.95 in assay [1]; 4.32 in assay [2]; 0.156 in assay [3]; 0.0335 in assay [4]; 2.07 in assay [5]; 4.7 in assay [6]. The PBM binding z-score in assay [7] was found to be 2.25; in [8], 4.46; in assay [9], 0.647; in assay [10] it was 2.89; in [11] it was 3.87; in [12], 4.06. For the same sequence, the PBM binding z-score stood at 2.72 in assay [13]; 1.45 in assay [14]; 3.21 in assay [15]; 3.31 in assay [16]; 1.7 in assay [17]; 3.36 in [18].
Turning to TTACCACGGTGAGCTGAGGTCGTTGATCCAACTC, the PBM binding z-score in assay [1] was -0.205; in assay [2], 0.363; in assay [3], -0.296; in assay [4], -0.157; in [5], -0.455; in assay [6], 2.07. Also, the PBM binding z-score in [7] is 0.241; in [8], 1.07; in assay [9], -0.639; in assay [10], 0.544; in assay [11], 0.63; in assay [12] it was 0.212. In addition, the PBM binding z-score is -0.116 in assay [13]; -0.00262 in assay [14]; 0.759 in assay [15]; 3.24 in assay [16]; 1.31 in assay [17]; 1.64 in [18].
Take CGAACTAGGTCATCCAGGATAGTGAATACATTGA: the PBM binding z-score in assay [1] is 7.97; in [2], 8.31; in [3], 1.76; in [4], 1.58; in [5], 1.43; in assay [6], 1.54. Further, the PBM binding z-score came out at 0.608 in [7]; 2.18 in assay [8]; 1.13 in [9]; 3.78 in [10]; 3.03 in [11]; 3.82 in [12]. Further, the PBM binding z-score in assay [13] was 4.37; in [14], 2.18; in assay [15] it was 2.75; in [16], 3.26; in assay [17] it was 1.49; in assay [18], 0.935.
For the sequence CTCGAAAGGTCTTGCTCAGGTGAGTATACCAAAC, the PBM binding z-score was 0.411 in assay [1]; 0.795 in [2]; 0.193 in assay [3]; -0.313 in assay [4]; 0.433 in assay [5]; 0.314 in assay [6]. For the same sequence, the PBM binding z-score in [7] is -0.568; in assay [8], 0.971; in assay [9], -0.363; in assay [10] it was 1.75; in assay [11], 1.29; in assay [12], 1.52. For the same sequence, the PBM binding z-score was 1.33 in [13]; 0.0538 in assay [14]; 0.775 in [15]; 2.67 in assay [16]; 0.893 in [17]; -0.0365 in assay [18].
Regarding ATCTCTTGGTAAAGATAGTTCAGTGAATGCAAAT, the PBM binding z-score in assay [1] is -0.0767; in assay [2], 0.448; in [3], 0.845; in assay [4] it was 1.88; in [5], 0.879; in [6], 0.78. Besides, the PBM binding z-score is 0.85 in assay [7]; 0.962 in assay [8]; 0.477 in assay [9]; 0.724 in [10]; 1.23 in assay [11]; 0.592 in [12]. In addition, the PBM binding z-score came to 0.734 in [13]; 0.404 in assay [14]; 0.246 in assay [15]; 0.575 in [16]; 0.156 in assay [17]; 0.713 in [18].
